Screens (PubChem BioAssay)
TbREL1 primary – TbREL1 inhibition, primary screen | TbREL1 RNA ligation, FRET fluorescence | inhibition, % at 9.66 µM | hit rate 0.49% among 89,000;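 active means inhibition above the mean inhibition across all screened compounds plus 3 SD, cut at about 11% in these data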
Target sequence (P86926 whole entry, looked up): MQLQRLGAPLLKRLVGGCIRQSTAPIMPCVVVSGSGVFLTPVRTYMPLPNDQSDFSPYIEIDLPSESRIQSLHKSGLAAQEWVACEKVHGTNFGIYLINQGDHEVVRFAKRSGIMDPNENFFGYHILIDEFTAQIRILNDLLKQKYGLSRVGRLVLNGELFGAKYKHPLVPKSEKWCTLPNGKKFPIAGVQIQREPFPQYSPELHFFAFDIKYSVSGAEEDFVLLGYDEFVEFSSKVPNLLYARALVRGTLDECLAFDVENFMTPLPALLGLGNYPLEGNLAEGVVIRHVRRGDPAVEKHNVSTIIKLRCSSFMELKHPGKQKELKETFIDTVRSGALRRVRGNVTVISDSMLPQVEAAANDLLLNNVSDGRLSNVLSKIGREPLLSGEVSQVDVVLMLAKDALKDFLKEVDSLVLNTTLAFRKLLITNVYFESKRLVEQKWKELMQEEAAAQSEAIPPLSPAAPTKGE
TbREL1 conf – TbREL1 inhibition, confirmation. shares compounds with TbREL1 primary. AID 1117282. inhibition, % at 9.66 µM. TbREL1 RNA ligation, FRET fluorescence. hit rate 37% among 390;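 active means mean inhibition across replicates above a set limit taken from the earlier primary screen, cut at about 11% in these data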
Of the large screens only hits and unclear results are named; the others gave an inactive call (follow-up assays come after a bar, where shown). Shown is part of a subset that was picked to be rich in hits.

CC(C)(C)c1ccc(-c2nnc(SCC(=O)Nc3ccc(S(=O)(=O)Nc4nccs4)cc3)n2Cc2ccco2)cc1	none
O=C(NC1CCCCN(Cc2ccc(Cl)cc2)C1=O)c1ccccc1 (stereo not drawn)	none
COc1ccc(CNC(=O)O[C@H]2CC[C@@]34CCCN3C(=O)CCC[C@H]4C2)cc1	none
CCN(CC)C(=O)C1=C(C)N(Cc2ccccc2)C(=O)C(CC(=O)NCCCN(C)C)C1 (stereo not drawn)	none
O=C(COC(=O)Cc1ccc(Br)cc1)NC1CC1	none
COC(=O)C1=C(C)N(Cc2ccccc2)C(=NCc2ccccc2)N[C@H]1c1cccc(F)c1	TbREL1 primary 14.0 | TbREL1 conf 14.6
CCn1c2ccccc2c2cc(NC(=O)COC(=O)c3cc(Cl)cc(Cl)c3)ccc21	none
CN1C(=O)C(=O)N2C(=C[C@]3(c4c[nH]c5ccccc45)c4ccccc4N[C@H]23)C1=O	none
C=CCn1c(CCNC(=O)c2ccccc2F)nnc1SCC(=O)Nc1ccccc1F	none
CC(C)Oc1ccc(CNCCC2(C(C)C)CCOC(C)(C)C2)cc1 (stereo not drawn)	none
Nc1ccc2cc3ccc(N)cc3nc2c1	TbREL1 primary 31 | TbREL1 conf inactive
O=C(CSc1nnc(-c2cccnc2)n1Cc1ccco1)Nc1ccc(F)cc1Cl	none
S=c1[nH]nc(-c2n[nH]c3c2CCC3)n1N=Cc1ccc(OCc2ccccc2)cc1	none
O=C(COc1ccccc1)Nc1c(Cl)ccc2nsnc12	none
CCCC1CCC2(CC1)CCC2OC(=S)NCc1cccc(OC)c1 (stereo not drawn)	none
CCCCN1CCS(=O)(=O)N(Cc2cn(Cc3ccccc3Br)nn2)C(C(=O)OC)C1 (stereo not drawn)	none
O=C(Nc1ccc(Cl)c(Cl)c1)C1CCCN(c2nnc(-n3cccc3)s2)C1 (stereo not drawn)	none
S=c1[nH]nc(-c2cc(-c3ccccc3)n[nH]2)n1N=Cc1c[nH]c2ccccc12	none
COc1ccccc1N(Cc1ccccc1)S(=O)(=O)c1cccc(C(=O)NC2CC(C)(C)NC(C)(C)C2)c1	TbREL1 primary 11 | TbREL1 conf 14
O=C(CCC1CCCCC1)NCCN1C2=NC[C@H](Cc3ccc(O)cc3)N2C[C@H]1Cc1ccc(O)cc1	none
O=S(=O)(O)c1cc(O)c2cc(Nc3ccccc3)ccc2c1	TbREL1 primary 13.8
CCCCCCCN1C(Nc2ccccc2)=NC[C@@H]1CC(C)C	TbREL1 primary 12 | TbREL1 conf 20
CN(Cc1ccccc1)C(=O)OCc1cn(Cc2c(F)cccc2F)nn1	none
Cc1c(P(=S)(c2ccccc2)c2ccccc2)[n+]2ccccc2n1C/C=C/c1ccccc1	TbREL1 primary 14 | TbREL1 conf 22
CC1CCN(c2ccc(C(=O)O)cc2NS(=O)(=O)c2cccc3cccnc23)CC1	none
O=C(NN=C/C=C/c1ccco1)c1cc(-c2ccc(Cl)cc2)n[nH]1	none
COC(=O)C1=C(C)N(Cc2ccccc2C(F)(F)F)C(=NCc2cccc(C(F)(F)F)c2)NC1c1ccc(C(F)(F)F)cc1 (stereo not drawn)	TbREL1 primary 17.9 | TbREL1 conf 19.8
Cc1ccc(C(=O)NN2C(=O)c3ccc(S(=O)(=O)c4ccc(C(=O)O)cc4)cc3C2=O)cc1	none
S=C(NCc1ccccc1)NCc1ccco1	none
CSCCCNC(=O)c1oc(=O)c2ccccc2c1-c1ccc(C)cc1	none
Cc1ccc(N2C(=O)c3ccc(C(=O)O)cc3C2=O)cc1C	none
COC(=O)[C@]12C[C@H](CC(=O)NCCCCc3ccccc3)C(=O)N(Cc3cccc4ccccc34)C1=C[C@H](C(C)C)O[C@@H]2C1CC1	none
Cc1cccc(CN[C@@H]2CC[C@@]34CCCN3C(=O)CCC[C@H]4C2)c1	none
Clc1ccc(CSc2nnc(-c3cccs3)o2)cc1Cl	none
OCc1ccnc2c(O)cccc12	none
COc1ccc2[nH]c3c(c2c1)CCN[C@]31C(=O)N(C)c2ccc(Br)cc21	none
O=C(NC1CCCCN(Cc2ccc(Cl)cc2)C1=O)c1ccc(COc2ccccc2)cc1 (stereo not drawn)	TbREL1 primary 11.8 | TbREL1 conf inactive
O=C(CCn1nnc2ccccc21)N1CCN(c2ccccc2F)CC1	none
O=C(O)C1CC=CCC1C(=O)Nc1cc(Cl)ccc1Cl (stereo not drawn)	none
O=C(NCCc1cccc(F)c1)c1cc2ccccn2n1	none
C#CCNC(=O)C[C@H]1C[C@@]2(C(=O)OC)C(=C[C@H](C(C)C)O[C@@H]2C2CC2)N(CCCCCCCC)C1=O	none
C/C(C=NNC(=O)c1cc(-c2ccc(Cl)cc2)n[nH]1)=C\c1ccccc1	none
CCCn1c(CCC(=O)O)ccc1-c1ccccc1	none
Oc1ccc(CCc2c(F)cccc2F)c2cccnc12	none
CN(c1ccccc1)S(=O)(=O)c1cccc(C(=O)NC2CC(C)(C)NC(C)(C)C2)c1	none
O=c1c2cc3ccccc3nc2ncn1CCc1ccc(Cl)cc1	none
Cc1cc(C)cc(N(CC(=O)NC2CCC(C)CC2)S(=O)(=O)c2ccc(C)c(C)c2)c1 (stereo not drawn)	none
O=C(/C=C\c1ccccc1[N+](=O)[O-])Nc1ccccc1	TbREL1 primary 12 | TbREL1 conf inactive
Cc1cc(SCC(=O)N/N=C/c2ccc(O)c(O)c2O)c(C)cc1Br	none
Cc1cccc(C(=O)Oc2ccc(/C=N/NC(=O)c3ccc(O)cc3)cc2)c1	none
O=C(N/N=C/c1ccc(OC(=O)c2ccccc2Cl)cc1)c1cc(O)cc(O)c1	TbREL1 primary 12 | TbREL1 conf 19
O=C(CSc1nnc(-c2ccc(Cl)cc2)n1Cc1ccco1)Nc1ccc(S(=O)(=O)Nc2nccs2)cc1	none
Cc1nn(-c2ccccc2)c2sc(C(=O)NC3CCCCCC3)cc12	none
COc1ccc(CN2CCC(CNC(=O)NC3CCCC3)CC2)cc1	none
C=CCc1ccc(OCCOCCOc2ccccc2[N+](=O)[O-])c(OC)c1	none
CCn1c2ccccc2c2cc(NC(=O)COC(=O)c3ccccc3F)ccc21	none
O=C(NCCc1nc2ccccc2n1CCOc1ccc2cccnc2c1)C1CCCCC1	none
CN1CCN(c2ccc(-c3csc(N4CCC(C(N)=O)CC4)n3)cc2)CC1	none
c1ccc(CCNCCCOc2cccc3ccccc23)cc1	TbREL1 primary 12 | TbREL1 conf inactive
C#CCN1C(=O)[C@]2(NCCc3c2[nH]c2ccc(OC)cc32)c2cc(F)ccc21	none
CC(C)Cn1c(=O)cc(N2CCN(c3cccc(C(F)(F)F)c3)CC2)[nH]c1=O	none
O=C(CN1C(=O)C2CCCCN2C(=O)c2ccccc21)N1CCCC1 (stereo not drawn)	none
CCC[C@H]1[C@@H](OC(=O)NCCc2ccccc2)CC[C@@]23CCCN2C(=O)CCC[C@@H]13	none
Cn1c(CNc2ccccc2F)nc2ccccc21	none
CCC(C)[C@H](NC(=O)OC(C)(C)C)C(=O)N[C@@H](Cc1ccccc1)C(=O)OC (stereo partly drawn)	none
CC(C)(C)NC(=O)C(c1cccnc1)N(C(=O)c1cccs1)c1ccc(C(C)(C)C)cc1 (stereo not drawn)	none
Nc1cccc(Nc2ccccc2)c1	none
C[C@@H](N)P(=O)(O)C[C@H](Cc1ccccc1)C(=O)O	none
CC1(C)CC(NC(=O)c2cccc(S(=O)(=O)N(Cc3ccccc3)c3ccccc3)c2)CC(C)(C)N1	TbREL1 primary 13 | TbREL1 conf inactive
O=C(O)c1ccc([N+](=O)[O-])cc1	none
O=C(NC(C(=O)O)c1ccccc1)c1ccccc1 (stereo not drawn)	none
COC(=O)C1=C(C)N(Cc2ccccc2C(F)(F)F)C(=NCc2ccc(OC)cc2)NC1c1ccc(Cl)cc1 (stereo not drawn)	TbREL1 primary 11.8 | TbREL1 conf 16.5
O=[N+]([O-])c1cc(C=NN2CCN(Cc3ccccc3Cl)CC2)ccc1Cl	none
